A selection: hits, their analogues and other compounds. The true share with any hit is near 1.6%.
Mito fusion act: mitochondrial division inhibition or fusion activation. AID 485298. Potency, µM (highest dose often 46.1 µM), hits mostly activators. S. cerevisiae fusion-defective mutant growth rescue, CellTiterGlo 48 h. hit rate 0.23% among 320,000; also: nearly all actives have a fitted effect of over 45% in size
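Growth-rescue viability read-out: after 48 h at the non-permissive 37C in glycerol/ethanol YPEG, yeast mitochondrial fusion mutants are measured by CellTiterGlo luminescence; compounds (23 nl pinned per well) restoring growth score as division inhibitors or fusion activators.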
gsp antagonist: antagonizes gsp, the McCune-Albright syndrome mutation. gsp-mutant cells, cAMP HTRF, 30 min. Potency, µM (top dose mostly 76.9 µM), hits mostly inhibitors. hit rate 0.4% among 340,000; calls by dose curve; cell line not stated here;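 also: intracellular cAMP measured with PDE inhibitor Ro 20-1724 present during compound exposure; nearly all actives have a fitted effect of over 65% in size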
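Measurement of cellular cAMP by homogeneous time-resolved fluorescence following a 30 min compound exposure at 37C. The PDE inhibitor […] was present throughout; the assay buffer was DPBS with 0.05% BSA and 0.005% Tween 20.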
ALOX12 inh: ALOX12 (human) lipoxygenase inhibition. purified 12hLO, xylenol orange hydroperoxide absorbance. hit rate 1.1% among 580,000. AID 1671190. Potency, µM (top dose mostly 108 µM), hits mostly inhibitors
Target sequence (P18054 whole entry, looked up): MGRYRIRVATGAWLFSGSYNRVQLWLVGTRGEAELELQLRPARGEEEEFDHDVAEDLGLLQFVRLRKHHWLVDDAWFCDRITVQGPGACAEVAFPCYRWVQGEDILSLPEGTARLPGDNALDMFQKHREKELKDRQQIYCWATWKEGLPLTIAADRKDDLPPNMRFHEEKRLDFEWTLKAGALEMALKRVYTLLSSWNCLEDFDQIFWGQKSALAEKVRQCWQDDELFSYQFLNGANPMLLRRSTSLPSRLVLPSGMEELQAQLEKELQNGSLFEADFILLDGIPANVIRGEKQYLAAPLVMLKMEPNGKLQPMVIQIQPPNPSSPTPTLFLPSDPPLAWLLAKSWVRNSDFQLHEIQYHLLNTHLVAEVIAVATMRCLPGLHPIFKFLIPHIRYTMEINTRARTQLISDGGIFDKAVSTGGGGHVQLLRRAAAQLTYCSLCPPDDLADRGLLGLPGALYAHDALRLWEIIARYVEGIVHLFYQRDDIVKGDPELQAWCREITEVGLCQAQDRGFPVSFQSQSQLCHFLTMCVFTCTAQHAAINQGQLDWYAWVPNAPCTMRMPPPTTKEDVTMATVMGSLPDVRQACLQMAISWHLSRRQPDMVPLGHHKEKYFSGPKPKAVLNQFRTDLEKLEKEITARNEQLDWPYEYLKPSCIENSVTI
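Hydroperoxide product was detected by ferrous iron/xylenol orange as the 573 to 405 nm absorbance ratio. Arachidonic acid at 40 uM (final) was turned over for 30 min at room temperature by 150 nM human 12hLO, pH 7.0 Hepes buffer, after 15 min compound preincubation.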
FUS suppressor: FUS proteinopathy suppression in yeast | hit rate 0.24% among 390,000 | AID 1347120 | S. cerevisiae FUS-expressing, growth rescue, OD600, 24 h | Potency, µM (titrated, usually from 76.6 µM), actives largely listed as activators; also: nearly all actives have a fitted effect of over 55% in size
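Cultures pregrown in 2.5% raffinose medium are shifted to minimal medium containing 2% galactose to express toxic FUS. Compounds are tested at several concentrations. After 24hr at 30C, growth is quantified at 600 nm absorbance.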
gsp ag: activates gsp, the McCune-Albright syndrome mutation; gsp mutant cells, cAMP HTRF, 30 min; Potency, µM (doses to about 76.9 µM), actives largely listed as activators; hit rate 0.13% among 340,000; AID 624287; active = well fitted activation curve with a large enough effect; inconclusive = small, poorly fitted or top-dose-only effect, or another doubt; inactive = no such curve, though single readings can be large or run the other way; cell line not stated here;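 also: phosphodiesterase inhibitor Ro 20-1724 added with compounds to block cAMP breakdown; nearly all actives have a fitted effect of over 60% in size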
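Cells in DMEM/10% FBS with G418 were pretreated with compounds in DMSO plus […] (300 uM stock) for 30 min at 37C. cAMP was measured by HTRF (cAMP-d2 plus anti-cAMP antibody-K) after 30 min at room temperature.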
Numbers stand for hits; i = inactive; ? = inconclusive; nt = no result given; ! = not active in a repeat; [ ] = another dose, or the depositor's remark. Unless noted, calls follow the shape of the dose curve; as a rule, active = well fitted curve in the direction sought with a large enough effect; inconclusive = small, poorly fitted or top-dose-only effect, or another doubt; inactive = no such curve, though single readings can be large; an effect the other way counts as inactive or inconclusive.

SMILES	Mito fusion act	gsp antagonist	ALOX12 inh	FUS suppressor	gsp ag
CCN1C(=O)[C@@H]2[C@@H](c3ccc(SC4CCCCC4)cc3)N3CCCC[C@@]3(C(=O)OC)[C@@H]2C1=O	?	i	40µM	?	i
CSCCC(NC(=O)c1ccc(Cl)cc1)C(=O)OCC(=O)Nc1ccc(C#N)cc1 (configuration not stated)	i	i	32µM	i	i
Cc1nsc(N)c1C(=O)OCc1csc(-c2cccc(Br)c2)n1	nt	nt	i	nt	nt
CCOC(=O)c1cc2cc(C(C)C)ccc2[nH]1	nt	nt	i	nt	nt
CC(C)C[C@H]1CNC(=S)N1C[C@H]1CCCN1C[C@H](Cc1ccccc1)N1C[C@H](CC(C)C)N(CCc2ccccc2)C1=S	nt	nt	?	25.1µM	nt
Cc1c(C(C)(C)C)sc(=N)n1C	nt	nt	44.7µM	nt	nt
O=C(Nc1cc(S(=O)(=O)N2CCOCC2)ccc1N1CCCC1)c1ccc(Cl)cc1	i	i	25.1µM	i	?
Cc1ccccc1/C=C/C(=O)c1c(C)nc2ccccc2c1-c1ccccc1	nt	nt	i	nt	nt
CN(C)CCNC(=O)/C(=C/c1ccc(-c2ccc(Cl)cc2Cl)o1)NC(=O)c1ccccc1	i	i	45µM	nt	i
O=C(Nc1cc(S(=O)(=O)N2CCOCC2)ccc1N1CCCC1)c1ccc2c(c1)S(=O)(=O)c1ccccc1C2=O	i	i	14.1µM	i	i[15.4 µM]
Cc1cc2oc(=O)cc(CN3CCCCCC3)c2cc1C(C)C	nt	nt	17.8µM	nt	nt
Cc1cnc(CCNS(=O)(=O)Cc2ccccc2F)n1C(C)C	nt	nt	i	nt	nt
NC(=O)c1ccsc1NC(=O)CN1CCN(S(=O)(=O)c2ccccc2C(F)(F)F)CC1	nt	50µM	i	i	i
COc1ccc(S(=O)(=O)NCCSCc2cccs2)cc1	i	32µM	?	i	i
O=C(O)c1ccc(Nc2ccccc2)c([N+](=O)[O-])c1	nt	nt	i	nt	nt
O=c1c2ccccc2sn1-c1ccc(Cl)cc1	nt	nt	0.25µM	i	i
COc1cccc(CNC(=O)c2cc3c(c(-c4cccc(-c5cccc(C#N)c5)c4)n2)[C@H](CCO)N(S(=O)C(C)(C)C)C3)c1 (some centres not stated)	nt	nt	i	22.4µM	nt
COCc1nc2sc3c(c2c(=O)[nH]1)CCCC3	22µM	i	i	nt	i
OC(CN1CCC(Cc2ccc(F)cc2)CC1)c1ccc(Cl)cc1 (configuration not stated)	2.91µM	nt	i	nt	nt
CCCCC1=CC2=C(c3ccco3)C(=O)C(C)(OC(=O)c3ccc(OC)cc3)C(=O)C2=CN1CC1CC1 (configuration not stated)	i	i	?	20µM	nt
CC1CCN(c2ccccc2NC(=S)NC(=O)C(C)(C)C)CC1	i	i	40µM	i	i
CCCNC(=O)C(=O)c1c(-c2ccccc2)n(C)c2ccccc12	nt	nt	i	nt	nt
CC1CCN(S(=O)(=O)c2ccc3nc(N4CCN(c5ccccc5F)CC4)ccc3c2)CC1	nt	nt	?	i	nt
CCn1c2ccccc2c2cc(CN3CCN(Cc4ccccc4C)CC3)ccc21	nt	nt	i	i	nt
COc1ccc(-n2cc3c(-c4cccc(Br)c4)nnc(C)c3n2)cc1	?	39.8µM	i	i	i
SMILES	Mito fusion act	gsp antagonist	ALOX12 inh	FUS suppressor	gsp ag
O=C(CN1CCC(Cc2ccccc2)CC1)N1CCc2ccccc2C1	i	i	1µM	i	i[15.4 µM]
CN1CCc2cc3c(c4c2[C@H]1[C@H](O)c1ccccc1-4)OCO3	i	i	i	i	nt
COc1ccc(C(Nc2ccccn2)c2c(NC(=O)c3ccco3)sc(C)c2C)cc1 (configuration not stated)	12.6µM	i	?	i	i
O=C(CSc1ncnc2sccc12)N(Cc1ccc(F)cc1)C1CCCCC1	nt	nt	i	nt	nt
COC(=O)c1cc(NC(=O)Nc2cccc(Cl)c2)ccc1Cl	i	25µM	?	i	i
O=C(CCN1C(=O)/C(=C/c2ccc(Cl)cc2)SC1=S)Nc1cccc(C(=O)O)c1	i	i	i	i	i[15.4 µM]
C(=N\Nc1nc(Nc2ccccc2)nc(N2CCOCC2)n1)/c1c[nH]c2ccccc12	i	i	i	28µM	i
COc1ccc(-c2csc(NC(=O)C(CC(=O)O)N3CCOCC3)n2)cc1 (configuration not stated)	i	i	i	i	i
N#C/C(=C/c1ccc(N2CCOCC2)o1)c1ccc(Cl)cc1	i	i	7.9µM	i	i
Cc1cc(C(=O)OC(C)C(=O)NC(N)=O)c2ccccc2n1 (configuration not stated)	nt	nt	i	nt	nt
CCOc1ccc(C(=O)NC(=S)Nc2ccc(N3CCC(C)CC3)cc2)cc1[N+](=O)[O-]	i	i	i	?	i
CN(Cc1cccnc1)C(=O)CCC[C@H]1NC[C@@H]2C[C@H]1CN(Cc1ccccc1)C2	nt	nt	i	nt	nt
COc1ccc(C2COc3cc(O)ccc3C2)c(OC)c1O (configuration not stated)	nt	i	35µM	i	nt
CCCCOc1cccc(C2/C(=C(\O)c3ccc4c(c3)OCCO4)C(=O)C(=O)N2CCN2CCOCC2)c1 (configuration not stated)	i	i	?	i	16µM
O=C(NCc1ccc2c(c1)OCO2)c1cc(Cl)ccc1Cl	i	i	i	i	i
CC(C)CCNC(=O)Nc1c(NC2CCCC2)c2ccccc2oc1=O	nt	nt	i	nt	nt
CCN1C(=O)[C@@H]2[C@@H](c3ccc(-c4ccc(Cl)c(Cl)c4)cc3)N3CCC[C@@]3(C(=O)OC)[C@@H]2C1=O	nt	i	i	20µM	i
O=C(NC1CCCCC1)C1CCC(Cn2cnnn2)CC1 (configuration not stated)	nt	nt	i	nt	nt
O=C(CC(c1cccc([N+](=O)[O-])c1)c1c[nH]c2ccccc12)NCCc1ccccc1 (configuration not stated)	nt	nt	i	nt	nt
CC(C)(C)NS(=O)(=O)c1ccc(CCC(=O)Nc2ccc3c(c2)OCO3)cc1	i	i	i	i	?
CCOc1ccc(CSCCNC(=S)Nc2ccccc2)cc1	i	i	45µM	i	i[15.4 µM]
CC(C)NC(=O)C(C)N1CCN(S(=O)(=O)c2ccc3ccccc3c2)CC1 (configuration not stated)	i	i	1.41µM	i	i[15.4 µM]
CC(C)(C)NS(=O)(=O)c1ccc(C(=O)Nc2ccc3c(c2)OCO3)cc1	35µM	i	i	i	i
CCCCCCCCN1C(=O)[C@@H](CC(=O)N2CCSCC2)C[C@@]2(C(=O)OC)C1=C[C@H](C(C)C)O[C@@H]2C1CC1	nt	nt	nt	4.47µM	nt
Cn1c(=O)c2c(nc(CCC3CCCC3)n2C)n(C)c1=O	nt	i	i	nt	11µM
SMILES	Mito fusion act	gsp antagonist	ALOX12 inh	FUS suppressor	gsp ag
COc1ccc([C@H]2CC(=O)C=C(c3cc(Cl)ccc3OC)C2)cc1	?	i	i	?	i
Cc1ccc2c(c1)N(CC(=O)NCCC1=CCCCC1)C(=O)c1cccnc1O2	i	i	20µM	i	i
CC1CC2=C(NC(=S)NC2c2ccccc2F)/C(=C/c2ccccc2F)C1 (configuration not stated)	i	i	35µM	?	i
CC(C)NC(=O)CN(C)CC(O)COc1c(Cl)cccc1Cl (configuration not stated)	nt	nt	i	nt	nt
Cc1cccc(C(=O)NC(=S)NNC(=O)Cc2ccccc2)c1	i	i	45µM	?	i[15.4 µM]
COc1cccc(-c2cnc3c(NC=O)cc(-c4ccc(OC)cc4OC)cn23)c1	nt	nt	i	?	nt
CCOC(=O)c1cc2cc(CC)ccc2[nH]1	nt	nt	i	nt	nt
Nc1nonc1-n1nnc(C(=O)N/N=C/c2cccc(Cl)c2)c1-c1cccs1	i	39.8µM	i	i	i
O=C(c1n[nH]c2ccccc12)N1CCOCC1	i	i	i	i	i
Cc1nc2ccccc2c(C)c1CC(=O)N(C)C(C)c1cc2ccccc2o1 (configuration not stated)	nt	nt	i	nt	nt
Cc1ccc(C(=O)Nc2nc(=O)n(C(=O)CC(C)C)s2)cc1	i	i	i	i	i

Source: PubChem BioAssay
